Hits are enriched below; roughly 2.9% of the tested compounds scored in any of these assays.
Glyco luc inh = blocks N-linked glycosylation in D54 reporter cells. reporter increase, % at 12.5 µM. AID 588692. D54 ERlucT glycosylation luciferase reporter, 24 h; percent of 100 nM tunicamycin response. 360,000 compounds, 0.23% hits;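 active = mean luciferase reporter signal, scaled so untreated is 0 and the glycosylation-blocking control 100, at or above a set limit in every replicate; inconclusive = mean reaches the limit but not every replicate does; inactive = mean below the limit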;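 note: luciferase carries N-glycosylation sites so blocking glycosylation raises the light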
Vif inh = HIV Vif inhibition; HEK293T cells, Vif self-association by quenched fluorescence, imaging, 24 h; inhibition, % at 7.49 µM; 340,000 compounds, 0.35% hits; AID 602346; in the data active = inhibition above about 50%, passing the limit was not always enough; inconclusive = no clear call, values can overlap the other calls; inactive = below about 31%
Wnt act = activators of Wnt/beta-catenin signaling; Wnt/beta-catenin reporter cell assay, activator, plate reader; activation, % at 9.35 µM; 300,000 compounds, 1.2% hits; in the data active = activation above about 30%, passing the limit was not always enough; inconclusive = no clear call, values can overlap the other calls
esBAF inh = SWI/SNF esBAF complex inhibition. mouse ES cells, Bmi1-luciferase knock-in reporter, 24 h; 100% = twice the neutral-well signal. reporter increase, % at 12.5 µM. 350,000 compounds, 2% hits; in the data active = activation above about 40%; inconclusive = no clear call, values can overlap the other calls;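 note: a rise in the Bmi1 reporter signal indicates esBAF inhibition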
MITF act = MITF TRPM1 promoter activation in melanoma cells. 300,000 compounds, 0.75% hits. SK-MEL-5 TRPM1-promoter luciferase, 24 h; % of positive control, neutral wells = 0. activation, % at 12.5 µM. AID 588334;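 active = mean activation of at least 80% with every replicate also reaching 80%; inconclusive = mean reaches 80% but some replicate falls short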
PvdQ acylase = blocks Pseudomonas aeruginosa PvdQ acylase activity. purified PvdQ acylase, fluorescence plate reader. inhibition, % at 10 µM. 340,000 compounds, 0.063% hits. AID 488965; in the data active = inhibition above about 30%, passing the limit was not always enough; inconclusive = no clear call, values can overlap the other calls
Each line names hits and unclear results; the compound was inactive in the other large screens.

COC(=O)c1sc(-c2ccc(C(C)(C)C)cc2)cc1NC(=O)COCC(=O)O	none (no result: Vif inh, MITF act)
COC(=O)/C(=C1/Oc2ccc(C(C)(C)C)cc2S1)C(F)(F)F	Wnt act 37.5 (no result: esBAF inh)
O=C(Nc1ccc(NC(=O)C2CC2)cn1)c1ccccc1Cl	Wnt act 37, esBAF inh 42
C[C@@H]1CN([C@@H](C)CO)C(=O)c2cccc(NC(=O)Nc3ccccc3)c2O[C@H]1CN(C)S(=O)(=O)c1cn(C)cn1	none (no result: Glyco luc inh, Vif inh, Wnt act, MITF act, PvdQ acylase)
COc1ccccc1OCC(=O)N/N=C1\CCc2ccccc21	esBAF inh 46.2 (no result: Wnt act)
Cc1ccccc1C(=O)Nc1cccc(-c2ccc(N3CCOCC3)nn2)c1	esBAF inh 60
COc1ccc(O)c(-c2cc(-c3ccc(F)cc3)n[nH]2)c1	Wnt act inconclusive, esBAF inh 72
COc1ccc(/C=N/Nc2ccc([N+](=O)[O-])cc2)cc1O	Wnt act 33.0, esBAF inh 80.8, MITF act 104.1
COc1ccccc1Cn1c(/C=C/c2ccccc2)nc2ccccc21	Wnt act 38.1 (no result: esBAF inh)
OC(COc1ccc(OCc2ccccc2)cc1)CN1CCOCC1 (stereo not given)	none (no result: Wnt act)
CC(=O)c1c(C)[nH]c(C(=O)COC(=O)c2cccnc2Cl)c1C	Vif inh inconclusive, esBAF inh 52
CCCNC(=O)C[C@H]1CC[C@H]2[C@@H](COC[C@H](O)CN2C(=O)c2cc(Cl)cc(Cl)c2)O1	none (no result: Glyco luc inh, Vif inh, Wnt act, MITF act, PvdQ acylase)
Cc1cccc(C=NOCCc2ccccc2)n1	esBAF inh 66
O=C1c2ccccc2/C(=C\C#Cc2ccccn2)N1c1ccccc1	MITF act 95.0
Cc1ccc(S(=O)(=O)Nc2ccc3c(c2)CC(=O)N([C@@H](C)CO)C[C@@H](C)[C@H](CN(C)Cc2ccc(Cl)c(Cl)c2)O3)cc1	none (no result: Glyco luc inh, Vif inh, Wnt act, MITF act, PvdQ acylase)
O=C(CSCc1ccccc1)Nc1cccc(F)c1	Wnt act 63, MITF act 95 (no result: esBAF inh)
COc1ccc(/C=N/Nc2ccc([N+](=O)[O-])cc2)cc1Cn1cc([N+](=O)[O-])cn1	Vif inh 98.3 (no result: Wnt act)
Cc1ccc(C2CCN(C(=O)Nc3ccccc3)C2)cc1 (stereo not given)	esBAF inh 53, MITF act inconclusive (no result: Wnt act)
CC(=O)c1c(C)[nH]c(C(=O)COC(=O)c2nccnc2N)c1C	none
CO[C@@H]1CN(C)C(=O)c2cc(NC(=O)Nc3ccc(Cl)c(Cl)c3)ccc2OC[C@H](C)NC[C@@H]1C	none (no result: Glyco luc inh, Vif inh, Wnt act, MITF act, PvdQ acylase)
CCCN(C)C[C@H]1OCCCC[C@@H](C)Oc2ccc(NS(=O)(=O)c3ccccc3)cc2C(=O)N([C@H](C)CO)C[C@H]1C	none (no result: Glyco luc inh, Vif inh, Wnt act, MITF act, PvdQ acylase)
CC(=O)Nc1ccc2c(c1)C(=O)N(c1ccc(C)cc1)C2=O	none
CO[C@H](CN(C)Cc1ccc2c(c1)OCO2)[C@@H](C)CN(C(=O)c1ccccc1)[C@@H](C)CO	none (no result: Glyco luc inh, Vif inh, Wnt act, MITF act, PvdQ acylase)
CCC(=O)N1[C@@H]2c3ccc(/C=C/c4ccccc4)c(=O)n3C[C@H]1[C@H](CO)[C@H]2C(=O)N1CCOCC1	none (no result: Glyco luc inh, Vif inh, Wnt act, MITF act, PvdQ acylase)
Cc1cnc(NC(=O)Cc2ccc(S(=O)(=O)N3CCOCC3)s2)s1	none (no result: esBAF inh)
CCCCn1c(N)c(N(CC)C(=O)c2cc(CC)c(C)s2)c(=O)[nH]c1=O	Vif inh 55 (no result: esBAF inh)
Clc1ccc(/C=C/c2ncc3ccccn23)cc1	Wnt act 41 (no result: esBAF inh)
COc1ccc(Nc2ncnc3sccc23)cc1	none
Cc1ccc(OCc2ccc([N+](=O)[O-])cc2)c([N+](=O)[O-])n1	Wnt act 33, MITF act 139 (no result: esBAF inh)
C[C@@H]1CN([C@@H](C)CO)C(=O)c2cc(NS(=O)(=O)c3ccc(Cl)cc3)ccc2O[C@@H](C)CCCCO[C@@H]1CN(C)S(=O)(=O)c1ccc(Cl)cc1	none (no result: Glyco luc inh, Vif inh, Wnt act, MITF act, PvdQ acylase)
Cc1ccc(S(=O)(=O)N(C)C[C@@H]2OCCCC[C@@H](C)Oc3ccc(NC(=O)CCCN(C)C)cc3C(=O)N([C@@H](C)CO)C[C@H]2C)cc1	none (no result: Glyco luc inh, Vif inh, Wnt act, MITF act, PvdQ acylase)
Cc1ccc(-c2nc3ccc(Cl)cn3c2Cc2cccc(F)c2)cc1	esBAF inh 50 (no result: Vif inh, MITF act, PvdQ acylase)
CC/C(=N\Nc1nncc2ccccc12)c1ccc(F)cc1	esBAF inh 41.2, MITF act 88.4
CCCCC(=O)Nc1ccc2oc(-c3cccnc3)nc2c1	none (no result: Wnt act)
C[C@@H]1CN([C@H](C)CO)C(=O)c2cc(NS(=O)(=O)c3ccc(Cl)cc3)ccc2O[C@@H](C)CCCCO[C@H]1CN(C)Cc1ccc2c(c1)OCO2	none (no result: Glyco luc inh, Vif inh, Wnt act, MITF act, PvdQ acylase)
COc1ccc(-c2oc(=O)c3cc(OC)c(OC)cc3c2/C=C/c2ccc(OC(C)=O)cc2)cc1	none
O=C(NC1CC(=O)c2sccc21)c1ccc(Cl)cc1Cl (stereo not given)	esBAF inh 43
O=C(COc1ccccc1[N+](=O)[O-])Nc1cccnc1	Wnt act inconclusive, esBAF inh 45
Cc1ccc(S(=O)(=O)Nc2ccc3c(c2)C(=O)N([C@@H](C)CO)C[C@@H](C)[C@H](CN(C)C(=O)Nc2c(C)noc2C)O3)cc1	none (no result: Glyco luc inh, Vif inh, Wnt act, MITF act, PvdQ acylase)
COc1ccc(-c2cc3ccc(OC)cc3cn2)cc1	none
FC(F)(F)c1cccc(-c2cc3nc(NC4CCCCC4)ccn3n2)c1	esBAF inh 42.7 (no result: Vif inh, MITF act, PvdQ acylase)
C[C@H]1CN([C@@H](C)CO)C(=O)c2cc(C#CC3CCCCC3)cnc2O[C@H]1CN(C)C(=O)Cc1ccccn1	none (no result: Glyco luc inh, Vif inh, Wnt act, MITF act, PvdQ acylase)
Cc1cc(NC(=O)CSc2nc3c(c(=O)n2Cc2ccccc2)SC(C)C3)no1 (stereo not given)	esBAF inh 46.3
C[C@H]1CN([C@@H](C)CO)C(=O)c2cc(NC(=O)c3ccncc3)ccc2O[C@@H]1CN(C)Cc1ccccc1	none (no result: Glyco luc inh, Vif inh, Wnt act, MITF act, PvdQ acylase)
O=C(Nc1ccc(NC(=O)c2ccccc2Br)cc1)c1ccccc1	esBAF inh 42
FC(F)(F)c1cc(Cl)c2nnc(-c3cccnc3)n2c1	none (no result: esBAF inh)
O=C(c1ccc(F)cc1)N1CCC(c2ccccc2)C1 (stereo not given)	Wnt act 34 (no result: MITF act)
COc1ccc(CCNC(=O)C2CCN(S(=O)(=O)c3ccc(OC)c(OC)c3)CC2)cc1OC	none
O=C(C[C@@H]1C[C@@H]2c3cc(NC(=O)C4CCC4)ccc3O[C@@H]2[C@H](CO)O1)NCc1ccccc1F	none (no result: Glyco luc inh, Vif inh, Wnt act, MITF act, PvdQ acylase)
S=C(Nc1ccccc1)c1ccccn1	esBAF inh 80 (no result: Wnt act)
O=C(Nc1ccccc1)OCCOc1ccccc1	esBAF inh 52.1 (no result: Wnt act)
CC(C)NC(=O)N1[C@@H]2CN(C(=O)C3CCC3)c3ccccc3[C@@H]2[C@@H]1CO	none (no result: Glyco luc inh, Vif inh, Wnt act, MITF act, PvdQ acylase)
OC[C@@H]1CC[C@@H](Cc2ccc(-c3ccccc3)cc2)O1	esBAF inh 68
CCCN(C)C[C@H]1Oc2ncc(-c3ccncc3)cc2C(=O)N([C@@H](C)CO)C[C@@H]1C	none (no result: Glyco luc inh, Vif inh, Wnt act, MITF act, PvdQ acylase)
COc1ccc(-c2cnc3c(c2)C(=O)N([C@@H](C)CO)C[C@@H](C)[C@H](CN(C)C(=O)Cc2ccccn2)O3)cc1	none (no result: Glyco luc inh, Vif inh, Wnt act, MITF act, PvdQ acylase)
COc1cc(NC(=O)c2cc3nc(C)cc(C)n3n2)c(OC)cc1Cl	esBAF inh 52, MITF act 100 (no result: Wnt act)
CCNC(=O)Nc1ccc2c(c1)C(=O)N(C)[C@H]1CC[C@H](CC(=O)NCc3ccccc3F)O[C@H]1CO2	none (no result: Glyco luc inh, Vif inh, Wnt act, MITF act, PvdQ acylase)
C[C@H]1CN([C@@H](C)CO)C(=O)Cc2cc(NC(=O)c3ccncc3)ccc2O[C@H]1CN(C)C(=O)Nc1cccc2ccccc12	none (no result: Glyco luc inh, Vif inh, Wnt act, MITF act, PvdQ acylase)
Cc1cc2cc(OCc3ccccc3)ccc2n1C	none (no result: MITF act)
NC(=O)N/N=C/c1sc(=O)n(-c2ccccc2)c1Cl	none (no result: esBAF inh)
COc1ccc2c(c1)OC[C@H]1[C@H]2N2C(=O)c3ccc(C)cc3NC(=O)[C@@]2(C)[C@H]1c1ccccc1	Glyco luc inh 48
COc1cccc(-c2nc(C(N)=O)c3[nH]c(=O)n(-c4cccc(Cl)c4)c3n2)c1OC	none
C[C@@H]1CN([C@@H](C)CO)C(=O)c2cc(NC(=O)C3CCCCC3)ccc2O[C@H]1CN(C)C(=O)Nc1cccc2ccccc12	none (no result: Glyco luc inh, Vif inh, Wnt act, MITF act, PvdQ acylase)
